Measurements from publication PMC7862700, “An all-to-all approach to the identification of sequence-specific readers for epigenetic DNA modifications on cytosine”.

How the values were obtained:
Test in all cases: DAPPL (digital affinity profiling via proximity ligation, sequencing); 10 mM Tris-HCl pH 7.5, 50 mM NaCl, 1 mM DTT, 4% glycerol, room temperature, 30 min; GST-TFs on glutathione beads, 16-mer random dsDNA library, 0.1% formaldehyde crosslink after washing; high values mean tight binding
Conditions in all cases: protein: recombinant; tags: N-terminal GST; dsDNA, one strand shown
FLI1 = target: T1, FLI1 (Homo sapiens, UniProt Q01543 1-452)
T1 sequence: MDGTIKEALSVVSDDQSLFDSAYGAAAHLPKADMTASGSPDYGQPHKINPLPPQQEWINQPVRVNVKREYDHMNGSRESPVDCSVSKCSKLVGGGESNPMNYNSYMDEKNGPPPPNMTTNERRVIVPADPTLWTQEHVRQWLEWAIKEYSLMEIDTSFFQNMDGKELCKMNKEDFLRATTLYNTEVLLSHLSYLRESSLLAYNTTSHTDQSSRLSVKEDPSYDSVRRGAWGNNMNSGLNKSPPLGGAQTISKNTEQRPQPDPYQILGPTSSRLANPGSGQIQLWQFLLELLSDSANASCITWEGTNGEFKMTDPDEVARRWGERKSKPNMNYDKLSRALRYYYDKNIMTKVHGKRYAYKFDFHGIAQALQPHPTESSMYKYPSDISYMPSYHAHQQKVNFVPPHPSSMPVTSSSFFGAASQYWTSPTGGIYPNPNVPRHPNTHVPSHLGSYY
In short: (§1)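 In yeast, human transcription factors were expressed with a GST fusion, then pulled down on glutathione beads and given DNA barcodes. Pooled with a tag-only sample, they were exposed to 200 nmole of a 16-mer random double-stranded DNA library (Tris/NaCl/DTT/glycerol buffer, room temperature, 30 min), washed, crosslinked with 0.1% formaldehyde, proximity-ligated using BsaI/T4 ligase for 1 h at 37 °C, PCR-amplified and read on an Illumina NextSeq500. Each hexamer's frequency of reads for a factor, divided by the matching frequency for the tag-only sample, gives the binding signal.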

ELK1 = target: T2, ELK1 (Homo sapiens, UniProt P19419 1-428)
T2 sequence: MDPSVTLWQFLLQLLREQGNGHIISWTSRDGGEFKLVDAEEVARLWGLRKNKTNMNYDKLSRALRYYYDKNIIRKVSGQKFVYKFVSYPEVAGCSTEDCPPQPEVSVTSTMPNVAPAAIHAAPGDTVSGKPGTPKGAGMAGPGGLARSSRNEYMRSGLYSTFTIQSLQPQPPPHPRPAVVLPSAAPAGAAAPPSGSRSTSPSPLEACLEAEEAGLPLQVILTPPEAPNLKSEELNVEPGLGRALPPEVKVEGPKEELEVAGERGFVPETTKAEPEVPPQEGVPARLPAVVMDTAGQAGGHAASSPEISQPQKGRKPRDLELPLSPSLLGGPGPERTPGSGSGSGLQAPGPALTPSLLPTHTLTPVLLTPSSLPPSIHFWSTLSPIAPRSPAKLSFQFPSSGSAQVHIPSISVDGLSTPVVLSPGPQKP
In short: as §1

GABPA = target: T3, GABPA (Homo sapiens, UniProt Q06546 1-454)
T3 sequence: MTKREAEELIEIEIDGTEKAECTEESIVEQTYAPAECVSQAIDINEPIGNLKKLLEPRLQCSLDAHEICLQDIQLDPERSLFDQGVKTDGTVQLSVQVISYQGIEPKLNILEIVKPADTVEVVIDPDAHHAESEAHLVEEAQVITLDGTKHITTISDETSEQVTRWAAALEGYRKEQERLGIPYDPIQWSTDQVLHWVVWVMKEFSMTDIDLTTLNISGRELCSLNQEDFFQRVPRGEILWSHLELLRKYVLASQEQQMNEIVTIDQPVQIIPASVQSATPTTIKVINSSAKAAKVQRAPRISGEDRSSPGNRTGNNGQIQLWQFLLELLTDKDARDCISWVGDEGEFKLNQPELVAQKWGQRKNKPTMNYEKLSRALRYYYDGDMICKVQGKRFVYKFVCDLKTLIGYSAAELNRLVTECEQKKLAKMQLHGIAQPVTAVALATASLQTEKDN
In short: as §1

ERG = target: T4, ERG (Homo sapiens, UniProt P11308 1-479)
T4 sequence: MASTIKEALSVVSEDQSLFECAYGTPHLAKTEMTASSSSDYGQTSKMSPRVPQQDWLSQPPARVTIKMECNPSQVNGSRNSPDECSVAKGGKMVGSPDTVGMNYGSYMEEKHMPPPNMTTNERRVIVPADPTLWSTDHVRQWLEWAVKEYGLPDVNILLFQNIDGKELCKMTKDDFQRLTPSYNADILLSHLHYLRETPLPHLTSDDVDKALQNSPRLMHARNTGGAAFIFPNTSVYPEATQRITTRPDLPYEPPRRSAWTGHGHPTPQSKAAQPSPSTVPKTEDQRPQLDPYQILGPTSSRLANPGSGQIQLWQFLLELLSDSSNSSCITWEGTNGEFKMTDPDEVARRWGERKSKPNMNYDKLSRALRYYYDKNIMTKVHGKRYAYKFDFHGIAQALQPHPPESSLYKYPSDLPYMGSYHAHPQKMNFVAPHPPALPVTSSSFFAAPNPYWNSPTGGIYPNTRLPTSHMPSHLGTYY
In short: as §1

ELF1 = ELF1 (Homo sapiens, UniProt P32519 1-619)
Sequence of ELF1 (P32519 whole entry): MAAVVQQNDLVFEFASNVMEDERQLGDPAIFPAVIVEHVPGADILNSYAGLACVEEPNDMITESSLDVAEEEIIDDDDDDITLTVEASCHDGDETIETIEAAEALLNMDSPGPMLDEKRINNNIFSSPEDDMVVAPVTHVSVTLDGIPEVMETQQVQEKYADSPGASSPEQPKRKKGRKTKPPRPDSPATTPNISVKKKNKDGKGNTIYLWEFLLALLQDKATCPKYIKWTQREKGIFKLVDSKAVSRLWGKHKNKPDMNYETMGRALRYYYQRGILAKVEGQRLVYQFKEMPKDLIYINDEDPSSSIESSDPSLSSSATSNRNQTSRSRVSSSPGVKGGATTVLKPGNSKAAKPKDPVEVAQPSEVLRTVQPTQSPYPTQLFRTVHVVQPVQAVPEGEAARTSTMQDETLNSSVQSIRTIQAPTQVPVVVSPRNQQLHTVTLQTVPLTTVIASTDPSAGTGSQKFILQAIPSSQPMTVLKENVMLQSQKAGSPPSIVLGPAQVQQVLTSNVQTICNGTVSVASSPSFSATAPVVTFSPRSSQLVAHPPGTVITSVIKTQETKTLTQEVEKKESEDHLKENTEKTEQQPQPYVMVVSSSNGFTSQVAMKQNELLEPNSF
In short: as §1

EHF = target: T5, EHF (Homo sapiens, UniProt Q9NZC4 1-300)
T5 sequence: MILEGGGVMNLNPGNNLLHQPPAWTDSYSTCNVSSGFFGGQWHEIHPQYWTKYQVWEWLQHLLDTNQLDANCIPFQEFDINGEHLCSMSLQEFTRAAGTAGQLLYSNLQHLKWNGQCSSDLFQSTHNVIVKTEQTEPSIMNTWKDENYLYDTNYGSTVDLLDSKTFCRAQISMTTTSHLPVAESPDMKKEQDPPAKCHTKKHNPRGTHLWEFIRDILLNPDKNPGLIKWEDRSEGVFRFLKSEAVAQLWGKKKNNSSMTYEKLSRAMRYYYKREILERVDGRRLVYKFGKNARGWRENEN
In short: as §1

SPI1 = SPI1 (Homo sapiens, UniProt P17947 1-270)
In short: as §1

SPIB = SPIB (Homo sapiens, UniProt Q01892 1-262)
Sequence of SPIB (Q01892 whole entry): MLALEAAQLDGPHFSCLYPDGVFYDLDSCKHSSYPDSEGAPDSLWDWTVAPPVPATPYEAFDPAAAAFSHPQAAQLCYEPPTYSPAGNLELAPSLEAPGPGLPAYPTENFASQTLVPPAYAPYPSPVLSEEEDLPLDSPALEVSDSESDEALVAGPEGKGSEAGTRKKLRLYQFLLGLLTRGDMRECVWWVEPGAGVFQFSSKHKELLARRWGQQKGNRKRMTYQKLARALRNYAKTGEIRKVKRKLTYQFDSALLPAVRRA
In short: as §1

ELK3 = target: T6, ELK3 (Homo sapiens, UniProt P41970 1-407)
T6 sequence: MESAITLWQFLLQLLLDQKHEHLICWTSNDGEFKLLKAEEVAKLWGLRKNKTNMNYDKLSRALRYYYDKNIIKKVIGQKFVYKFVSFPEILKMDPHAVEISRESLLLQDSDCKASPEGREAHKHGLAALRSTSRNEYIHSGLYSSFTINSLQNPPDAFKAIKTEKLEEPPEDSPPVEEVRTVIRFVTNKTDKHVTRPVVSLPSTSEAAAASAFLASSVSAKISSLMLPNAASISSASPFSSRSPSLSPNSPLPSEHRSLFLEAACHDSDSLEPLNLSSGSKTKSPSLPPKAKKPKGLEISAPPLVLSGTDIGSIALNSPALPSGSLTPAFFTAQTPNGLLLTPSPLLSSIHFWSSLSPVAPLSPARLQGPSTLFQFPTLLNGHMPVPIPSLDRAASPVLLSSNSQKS
In short: as §1

Sequence: CACGCT
- binding signal (FLI1): 1.42 fold enrichment (6-mer frequency, TF over GST control)
- binding signal (ELK1): 1.36 fold enrichment (6-mer frequency, TF over GST control)
- binding signal (GABPA): 1.36 fold enrichment (6-mer frequency, TF over GST control)
- binding signal (ERG): 1.4 fold enrichment (6-mer frequency, TF over GST control)
- binding signal (ELF1): 1.34 fold enrichment (6-mer frequency, TF over GST control)
- binding signal (EHF): 1.44 fold enrichment (6-mer frequency, TF over GST control)
- binding signal (SPI1): 1.33 fold enrichment (6-mer frequency, TF over GST control)
- binding signal (SPIB): 1.37 fold enrichment (6-mer frequency, TF over GST control)
- binding signal (ELK3): 1.35 fold enrichment (6-mer frequency, TF over GST control)
